The list is not random: actives were taken first. Their share in the collection is about 19%.
DT40 TDP1 CPT = growth inhibition of DT40 Tdp1-/-;hTDP1 cells with camptothecin (screen for TDP1 inhibitors); chicken DT40 Tdp1-/-;hTDP1 cells + 20 nM CPT, ATP luminescence, 48 h; Potency, µM (doses to about 46.2 µM), for inactives: top-dose activity change, negative = growth inhibition, hits mostly inhibitors; actives 12% (n = 420,000); also: nearly all actives have a fitted effect of over 55% in size
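Cell growth measured by CellTiter-Glo luminescence after a minimum 48 h, 37 C compound exposure with 20 nM CPT in Tdp1-knockout DT40 cells stably expressing hTDP1, seeded 400/well; qHTS titration format.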
HT1080 IDH1KD tx = HT-1080 IDH1 knockdown cell toxicity (counter line). HT-1080 IDH1 knockdown viability, ATP luminescence, 48 h. Potency, µM (titrated, usually from 46.1 µM), for the others: top-dose activity, negative = toxicity, most hits filed as cytotoxic. actives 2% (n = 360,000). AID 686971;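 also: 0% = DMSO wells and -100% = cell-free medium wells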
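In this qHTS, HT-1080 cells depleted of IDH1 are exposed for 48 h at 37 °C to compound titrations. Toxicity is scored from CellTiter-Glo luminescence, with DMSO as full viability and medium alone as none.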
KB-3-1 cytotox = kills parental KB-3-1 adenocarcinoma cells | actives 1.4% (n = 400,000) | KB-3-1 viability, CellTiter-Glo ATP luminescence, 72 h | Potency, µM (titrated, usually from 46.1 µM), actives largely listed as cytotoxic; also: nearly all actives have a fitted effect of over 60% in size
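Using CellTiter-Glo luminescence, growth of non-resistant KB-3-1 adenocarcinoma cells is assessed 72 h after pin-tool compound addition at 37 °C. Normalized responses across the concentration series yield fitted curves.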
KB-V1 MDR tox = KB-V1 MDR subline cytotoxicity; KB-V1 MDR cells viability, CellTiter-Glo, 72 h; Potency, µM (titrated, usually from 46.1 µM), most hits filed as cytotoxic; actives 3.4% (n = 400,000); AID 1347076; also: nearly all actives have a fitted effect of over 60% in size
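Luminescent ATP read-out (CellTiter-Glo, 10 min) measures survival of drug-selected KB-V1 MDR cells after 72 h, 37 degrees C compound exposure. Medium: phenol-red-free DMEM, 10% FBS. Values from fitted concentration-response curves.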
DT40 TDP1 no CPT = qHTS for Inhibitors of human tyrosyl-DNA phosphodiesterase 1 (TDP1): qHTS in cells in absence of CPT. DT40 Tdp1-/- hTDP1 cells, no CPT, ATP luminescence, 48 h. Potency, µM (top dose mostly 46.2 µM), without a hit: at the top dose activity change, negative = growth inhibition, hits mostly inhibitors. actives 15% (n = 420,000); also: nearly all actives have a fitted effect of over 55% in size
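Camptothecin absent (DMSO only). Human TDP1-complemented DT40 knockout cells, 400 cells/well, 37 °C for minimum 48 hr; ATP measured via CellTiter-Glo, 30 min dark incubation, luminescence.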
HT1080NT lethal = kills 2HG-producing HT-1080-NT fibrosarcoma cells | HT-1080-NT fibrosarcoma viability, CellTiter-Glo ATP luminescence, 48 h | Potency, µM (doses to about 46.1 µM), inactives show at the highest dose activity, negative = less viability, actives largely listed as cytotoxic | actives 1.6% (n = 360,000) | AID 686970;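 also: NT is the 2HG producing partner of a matched IDH1 knockdown line; 0% = DMSO-treated cells and -100% = media-only wells without cells; nearly all actives have a fitted effect of over 55% in size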
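Toxicity toward the 2HG-producing NT line was scored as %Activity, normalised to DMSO and no-cell wells, from CellTiter-Glo luminescence after 48 hours' treatment.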
Active calls of the source: *; i = inactive; ? = inconclusive; . = no result given. Calls follow the shape of the dose curve; as a rule, active = well fitted curve in the direction sought with a large enough effect; inconclusive = small, poorly fitted or top-dose-only effect, or another doubt; inactive = no such curve, though single readings can be large; an effect the other way counts as inactive or inconclusive. Unless noted, % is scaled to controls: 0 for no effect and ±100 for the full control effect; potency is read from the fitted curve at half-maximal effect.

SMILES	DT40 TDP1 CPT	HT1080 IDH1KD tx	KB-3-1 cytotox	KB-V1 MDR tox	DT40 TDP1 no CPT	HT1080NT lethal
Cc1cc(C)c(C)c(S(=O)(=O)Nc2ccc(OCC(=O)O)cc2)c1C	1%	0%	?	?	-2%	0%
COc1cc(/C=N/OCC(=O)Nc2cc(C)cc(C)c2)ccc1OCc1ccc(Cl)cc1	?	-4%	?	21µM*	13µM*	9%
CC(=O)Nc1ccc(CNc2nc3cc(-c4cccc(C(F)(F)F)c4)sc3c(=O)n2C)cc1	23µM*	?	i	?	21µM*	?
CCN(C(=O)CCc1nc(-c2ccccc2F)no1)c1cc(OC)ccc1OC	23µM*	2%	i	?	?	12%
Cc1cc(NC(=O)/C=C/c2ccccc2Cl)n(-c2nc3ccccc3[nH]2)n1	?	-26%	?	?	10µM*	?
CCc1cc(C(=O)Cc2ccccn2)c(O)cc1O	-7%	-2%	i	i	-10%	2%
CC(C)CN(C(=O)C(c1ccccc1)c1ccccc1)c1c(N)n(CC(C)C)c(=O)[nH]c1=O	6%	-1%	i	i	-15%	0%
O=C(Nc1ccc2c(c1)OCCO2)C1CCN(S(=O)(=O)c2cccs2)CC1	-6%	22%	i	15µM*	?	-1%
Cc1ccccc1N=C1SC(CC(=O)Nc2ccc3ccccc3c2)C(=O)N1Cc1ccccn1 (stereo not given)	18µM*	-3%	?	21µM*	21µM*	?
CCNC(=O)c1c(NC(C)=O)sc2c1CCCC2	1%	10%	i	i	8%	14%
CCOC(=O)C1(Cc2cccc(OC)c2)CCN(Cc2cccc3c2OCO3)CC1	?	?	i	?	18µM*	?
CCCC(C(=O)NC1CCCC1)N(CC1CCCO1)C(=O)c1snc(C(N)=O)c1N (stereo not given)	2%	-5%	i	4.1µM*	2%	-4%
Cc1ccc2oc(-c3cc(NC(=O)Cc4ccccc4)ccc3Cl)nc2c1	?	.	i	i	?	.
O=C(Nc1ccc2c(c1)OCCO2)C1CCN(S(=O)(=O)c2ccc3c(c2)OCCO3)CC1	-28%	5%	i	15µM*	-29%	27%
CC(NC(=O)COc1ccccc1Cl)c1ccccc1 (stereo not given)	-19%	-24%	i	i	?	-7%
O=c1cc2c(nn1Cc1ccccc1Cl)-c1ccccc1CC2	-26%	-18%	i	i	-18%	-24%
COc1cccc(-c2cc(C(=O)N3CCOCC3)no2)c1	0%	-2%	i	i	-13%	4%
COc1ccc2[nH]cc(/C=C/c3cc[n+](C)cc3)c2c1	?	-7%	i	i	5.2µM*	-2%
COc1cc(OC)c(NC(=O)c2c(C)oc3ncnc(N4CCCCC4)c23)cc1Cl	-30%	.	i	i	-20%	.
CC(=O)C1=C(C)OC2(O)c3ccccc3C(=O)C12O (stereo not given)	?	1%	i	i	18µM*	-12%
CCOc1ccccc1NC(=O)c1ccc(Cl)c(NC(=O)CC(c2ccccc2)c2ccccc2)c1	18µM*	-16%	i	?	?	-16%
CCC(C)NC(=O)CCCc1nnc2n(CC(C)C)c(=O)c3sccc3n12 (stereo not given)	2%	.	.	.	-10%	.

Screening results from PubChem BioAssay.
